Results published in PubChem BioAssay AID485364 (National Center for Advancing Translational Sciences (NCATS), 2010).
Screen size: about 360,000 compounds; about 11,000 (3.1%) were called active. Another 4% or so got no clear call; they are omitted. What follows is part of a selection rich in actives, with near analogues and random picks from the rest. A number with no mark means an inactive call. Calls follow the shape of the dose curve; as a rule, active = well fitted inhibition curve with a large enough effect; inconclusive = small, poorly fitted or top-dose-only effect; inactive = no such curve, though single readings can be large or run the other way.

Each compound was assayed against Schistosoma mansoni thioredoxin glutathione reductase (TGR) (UniProt Q962Y6) (assay: qHTS Assay for the Inhibitors of Schistosoma Mansoni Peroxiredoxins). Settings: purified TGR, DTNB reduction, TNB absorbance 405 nm; series mostly up to 114 µM; activity change, negative = inhibition: at the top concentration.
Procedure, shortened: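 TGR 20 nM + NADPH 100 uM (dispensed conc.), cpd preinc 15 min RT; start with NADPH (500 uM addition) then DTNB (15 mM addition). Kinetic TNB absorbance, 405 nm filter. Four-parameter Hill fit across titration.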
% is scaled to controls: 0 for no effect and ±100 for the full control effect; potency is read from the fitted curve at half-maximal effect.
Also: nearly all actives have a fitted effect of over 60% in size.

In order of falling “activity change, negative = inhibition” value:
1. COc1ccccc1C(=O)NCCn1cc(SCc2ccccc2Cl)c2ccccc21  15.5%
2. COc1cccc(CNc2nccn(-c3ccc(OC)c(OC)c3)c2=O)c1  10.1%
3. O=C(NCc1ccc(Cl)c(Cl)c1)c1cccnc1  10%
4. Cc1c(-c2nsc(NC(=O)c3cccc(Cl)c3)n2)nnn1-c1ccccc1C(F)(F)F  9.29%
5. CN(C)CCCn1c(-c2ccc(Cl)cc2)csc1=Nc1ccccc1  9.1%
6. Cc1cccc(NC(=O)Cn2nc(-c3ccc(Cl)cc3)c3ccccc3c2=O)c1  9.04%
7. COc1cc(Cl)ccc1Nc1ncc(C(=O)N2CCN(c3ccccc3OC)CC2)c2ccccc12  8.24%
8. COc1ccc(-c2nc(SCC(=O)N3CCCC3)n[nH]2)cc1  8.14%
9. Cc1cccc(CCNC(=O)c2ccc3c(c2)nc2n3CCC(C)C2)c1 (centres undefined)  7.13%
10. COc1cc(OC)cc(C(=O)Nc2ccc3nc(Nc4cccc(C(F)(F)F)c4)cc(C)c3c2)c1  6.99%
11. CCc1nn(CCCC(=O)NCc2ccccc2OC)c(=O)c2cc3occc3n12  6.78%
12. Cc1ccc(-c2cc(C(F)(F)F)c(C#N)c(SCC(=O)Nc3ccccc3)n2)cc1  6.14%
13. Cc1ccc(S(=O)(=O)Cn2nnnc2CN2CCN(Cc3ccc4c(c3)OCO4)CC2)cc1  5.87%
14. COc1ccc(NC(=O)Cn2c(=O)n(CCC(C)C)c(=O)c3cccnc32)cc1Cl  4.25%
15. CC1CCCN(CC(=O)Nc2cc(Cl)ccc2Oc2ccccc2)C1 (centres undefined)  3.98%
16. COc1ccc(NC(=O)CSc2nc3ncccc3[nH]2)c(OC)c1  3.81%
17. COc1ccc(-c2nc3ccccc3o2)cc1NC(=O)c1cc([N+](=O)[O-])ccc1N1CCOCC1  3.13%
18. O=C(NCc1ccco1)C1CCCN(S(=O)(=O)c2ccccc2)C1 (centres undefined)  2.53%
19. CN1C(=O)c2ccccc2Sc2ccc(NC(=O)Cc3ccc(Cl)cc3)cc21  2.52%
20. Cc1c(C(=O)NCc2ccccc2Br)oc2ccc3c(c12)C(=O)CC(C)(C)O3  1.93%
21. Cc1ccc(CNC(=O)C2CCCN2S(=O)(=O)c2ccc3c(c2)C(C)(C)C(=O)N3C)cc1 (centres undefined)  1.2%
22. COc1ccc(N2CCN(c3cc(C)nc4nncn34)CC2)cc1  0.741%
23. O=C(NCc1ccco1)C1CCCN(S(=O)(=O)c2cnc[nH]2)C1 (centres undefined)  0%
24. CCOc1cc(NS(=O)(=O)c2ccc(OC)cc2)c(OCC)cc1NC(C)=O  0%
25. CCOC(=O)c1ccc(N2C(=O)CC(Sc3nc(O)c(CC)c(=O)[nH]3)C2=O)cc1 (centres undefined)  0%
26. COc1ccc(C(=O)Nc2nonc2-c2ccc(OC)c(OC)c2)cc1Cl  -0.679%
27. CCOc1cc(NC(=O)Nc2ccccc2)c(OCC)cc1NC(=O)CC  -0.833%
28. Cc1cc2nc(-c3ccc(NC(=O)c4cc5ccccc5o4)cc3)oc2cc1C  -1.68%
29. COc1cc(OC)c(N(C)C(=O)c2cc3c(=O)oc4ccccc4c3s2)cc1Cl  -2.14%
30. CSc1nc(-c2ccc(F)cc2)nc2c1Cc1c(CO)cnc(C)c1O2  -3.94%
31. Cc1ccc2nc(CN3CCN(S(=O)(=O)c4ccc(C)c(C)c4)CC3)oc2c1  -4.25%
32. O=C(OCc1cc(Cl)ccc1OC(F)F)c1cccnc1  -4.95%
33. CCN(C(=O)CSc1ncn[nH]1)c1cccc2ccccc12  -5.37%
34. COC(=O)c1c(C)[nH]c(C(=O)/C=C/c2ccc(Cl)cc2)c1C  -5.56%
35. OCc1cnc(SCc2ccc(F)cc2)n1Cc1ccc(F)cc1  -8.02%
36. O=C1CC(c2ccccc2)C(=O)N1c1cccc(O)c1 (centres undefined)  -8.38%
37. Cc1cccc(N2CCN(c3ccc(C(=O)O)cc3NC(=O)c3ccccc3F)CC2C)c1 (centres undefined)  -9.71%
38. COC(=O)c1cc(NC(=O)CCS(=O)(=O)c2cc(Br)cc3c2N(C(=O)C2CC2)CC3)cc(C(=O)OC)c1  -9.74%
39. C/C(=C\c1ccccc1)C1NC(=O)c2c(sc3c2CCCC3)N1 (centres undefined)  -10.9%
40. COc1ccc(N2C(=O)CC(SC(C)C)C2=O)cc1 (centres undefined)  -11.8%
41. CCOC(=O)N1CCC(NC(=O)c2cnn(-c3cccc(C)c3)c2C2CCN(C(=O)OC(C)(C)C)CC2)CC1  -12.9%
42. Cc1nc(-c2ccc(Cl)cc2)sc1C1(C)CC(c2ccccc2F)=NO1 (centres undefined)  -13.9%
43. Cc1nc(-c2ccccc2)sc1C(=O)/C=C/N(C)C  -15.3%
44. O=C(NCCCO)C(=O)Nc1c2c(nn1-c1ccccc1)CSC2  -19.7%
45. Cc1ccc(S(=O)(=O)N2CCC(C(=O)N[C@@H](C)C(=O)NCc3ccco3)CC2)cc1  -19.9%
46. O=C(O)c1cnn2c(C(F)(F)F)cc(-c3ccccc3)nc12  -20.4%
47. Fc1ccccc1C(c1nnnn1Cc1ccc2c(c1)OCO2)N1CCN(Cc2ccccc2)CC1 (centres undefined)  -21.9%
48. CSc1nc(-c2ccccc2Cl)nc2c1Cc1c(CO)cnc(C)c1O2  -22.1%
49. O=C(NCc1ccco1)c1ccc([N+](=O)[O-])cc1Cl  -30.4%
50. CC(=O)Nc1ccc(N2C(=O)CC(Sc3nccc(C)n3)C2=O)cc1 (centres undefined)  -33.9%

With Cc1ccccc1CSc1nc(-c2ccccc2)nc2c1Cc1c(CO)cnc(C)c1O2 the Potency was 39.8 µM (active).
In the case of Cc1cc(NC(=O)CN2CCCC(C)C2)n(-c2nc3ccccc3s2)n1 (centres undefined), the Potency is reported as 12.6 µM (active).
O=C(NCc1ccco1)c1cnn2c(C(F)(F)F)cc(-c3ccco3)nc12 was tested, and the Potency was 50.1 µM (active).
With Cc1[nH]c(=O)c(C(=O)/C=C/c2ccccc2)c2c1CCCC2 the Potency was 35.5 µM (active).
In the case of Cc1nc(-c2ccc(Cl)cc2)sc1C(=O)CBr, the Potency is reported as 39.8 µM (active).
With Cc1cc(C)c2[nH]c(=O)c(C(c3nnnn3Cc3ccc4c(c3)OCO4)N3CCCC3)cc2c1 (centres undefined) the Potency was 15.8 µM (active).
With O=C(/C=C/c1ccc(Cl)cc1Cl)c1cccnc1 the Potency was 8.91 µM (active).
O=C(NCc1ccco1)C1CCCN(S(=O)(=O)c2cccc3nonc23)C1 (centres undefined) was tested, and the Potency was 22.4 µM (active).
With Cc1ccc(S(=O)(=O)N2CCCC2C(=O)NCc2ccco2)cc1 (centres undefined) the Potency was 50.1 µM (active).
In the case of CCOc1cc(NC(=O)CCl)c(OCC)cc1NC(C)=O, the Potency is reported as 44.7 µM (active).
O=C1CC(Sc2ncn[nH]2)C(=O)N1c1ccccc1 (centres undefined) was tested, and the Potency was 0.501 µM (active).
For COc1ccc(N2C(=O)CC(Sc3n[nH]c(-c4ccc(C)cc4)n3)C2=O)cc1 (centres undefined), the Potency was 0.708 µM (active).
In the case of Cc1ccc(N2C(=O)CC(Sc3ncn[nH]3)C2=O)cc1 (centres undefined), the Potency is reported as 0.447 µM (active).

Compound CC(=O)Nc1ccc(NC(=O)CN2CCCC(C)C2)c(Cl)c1 (centres undefined) has an activity change, negative = inhibition of 9.99% [at 11.4 µM].
